In all, about 340,000 compounds went through this assay and about 1,000 (0.29%) were called active. Not all results are given here. Potency and affinity values are given separately. A number with no mark means an inactive call. No stated cut-off is given here; in the data, inconclusive means inhibition above about 27% without an active follow-up result; inactive means below that.
Assay: H1N1 influenza NS1A inhibitors, functional cell based assay (AID 504329)
Conditions: percent inhibition, at 12.5 µM, active compounds read high

SMILES	inhibition
COc1ccc(-c2cc(C#N)nc(NN)n2)cc1	4.09%
N/C(CSc1ccccn1)=N\OCc1c(Cl)cccc1Cl	-0.92%
Cc1ccc(CNC(=O)CSc2ccc(-c3ccco3)nn2)cc1	0.95%
CCC(=O)Nc1cc(-c2nn(CC(=O)N3CCCCC3)c(=O)c3ccccc23)ccc1N1CCOCC1	-7.33%
C=CC[C@H]1C=C[C@@H](C(C(=O)OC)C(=O)OC)CN1C(C)=O	-4.78%
COCCOC(=O)c1c(NC(=O)COC(=O)Cc2cccc(OC)c2)sc(C(N)=O)c1C	6.16%
C/C(=N/NC(=O)c1cc2ccccc2cc1O)c1ccco1	-9.07%
C/C(=N\NC(=O)c1cc2ccccc2cc1O)c1cccs1	-6%
O=C(N/N=C/c1ccccn1)c1cc(Br)ccc1O	-2.68%
C/C(=N\NC(=O)c1cc(Br)ccc1O)c1cccs1	0.04%
CN1CCc2cc3c(c4c2C1CC41CCC(=NO)CC1)OCO3 (stereo unspecified)	4.88%
C=CCOC(=O)C1=C[C@H](C2CC2)[C@@H](CCCO)[C@H](OCC)O1	-9.11%
CC(C)/C=C/C(=O)N1CCCC(N2CCN(c3ccccc3F)CC2)C1 (stereo unspecified)	-4.31%
COc1ccccc1NC(=O)CSc1nnc(C)s1	4.51%
Cc1ccccc1CSc1nn2c(=O)c(C)nnc2s1	-4.51%
Cc1nnc2sc(SCc3ccccc3Cl)nn2c1=O	-4.7%

SMILES	inhibition
COc1ccc(OC)c(NC(=O)CSc2nn3c(=O)c(C)nnc3s2)c1	12.7%
O=C(/C=N/O)NCc1ccncc1	-2.91%
O=C(CC(NS(=O)(=O)c1ccc(Cl)cc1)c1ccco1)NCc1ccco1 (stereo unspecified)	-0.25%
Cc1ccccc1NC(=S)N(Cc1cccnc1)Cc1ccco1	17%
Cc1cc(C(=O)NCCCOC(C)C)c2ccccc2n1	5.34%
COc1ccc(-c2csc(NC(=O)CCCc3nc4ccccc4c(=O)[nH]3)n2)cc1OC	0.34%
N#Cc1ccc(CSc2nnc3[nH]c(=O)cc(N)n23)cc1	-7.19%
O=C(COc1ncnc2ccccc12)NC1CCCCC1	9.63%
COc1ccc(CC(=O)NC(C)c2nnc(SCC(=O)Nc3cc(C)ccc3OC)n2C)cc1 (stereo unspecified)	-9.49%
O=c1cnnc(N/N=C/c2ccccn2)[nH]1	20.5%
Cc1cccc(/C=N/Nc2nncc3ccccc23)c1	3.05%
C(=N\Nc1nc2ccccc2[nH]1)/c1ccccn1	17.1%
O=C(N/N=C/c1ccccn1)c1ccc(N/N=C/c2ccccn2)cc1	1.09%
Cc1csc(N/N=C/c2ccccn2)n1	7.11%
C(=N\Nc1nncc2ccccc12)/c1ccccc1	-20.6%
